The full list was thinned out, with hits kept by preference.
Methyltransferases – Primary Screen for Target Class Profiling of Small Molecule Inhibitors of Methyltransferases. hit rate 3.9% among 25,000. purified enzyme, MTase-Glo SAH luminescence; stronger effect = lower value. calls only at 40 µM; call rule not given here
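Each enzyme was assayed with SAM and its substrate. SAH formation detected by MTase-Glo luminescence; single-point 40 uM screen[…].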
An asterisk follows results filed as active; i = inactive; + = active, no number. % is scaled to controls: 0 for no effect and ±100 for the full control effect.

SMILES	Methyltransferases
COC(=O)C(C)(N)Cc1ccc(O)cc1 (configuration not stated)	i
Cc1ncc(CCCN(C)C)cc1Nc1ncc2c(n1)-c1ccc(C(F)(F)F)cc1NC(=S)C2	+
CCOC(=O)C1CCN(c2nc3c(S(=O)(=O)c4ccccc4)nnn3c3ccccc23)CC1	i
COc1ccc(CNC(=O)c2cc3n(n2)CC(C)(C(=O)NCc2ccc(C)cc2)N(C)C3=O)cc1OC (configuration not stated)	i
O=C(CCc1nnc2n(Cc3ccc(Cl)cc3)c(=O)c3ccccc3n12)NCCN1CCCC1	+
COc1c2cc(c(O[C@@H]3O[C@H](CO)[C@@H](O)[C@H](O)[C@H]3O)c1OC)CCCCC(O)CCc1ccc(O)c-2c1 (some centres not stated)	+
CCN1C(=O)c2c(C(=O)NCc3cccc(Cl)c3)ncn2CC1(C)C(=O)NC1CCCC1 (configuration not stated)	i
Cc1cccc(N2CCN(C(=O)c3ccc4c(=O)[nH]c5c(C(=O)NC6CCCC6)sc(=S)n5c4c3)CC2)c1C	i
CC(C)CNC(=O)c1ccc2c(=O)n(Cc3ccccc3)c3nn(Cc4ccccc4Cl)c(=O)n3c2c1	i
CCOc1ccccc1C(=O)NC1CCN(c2cc(C)cc(C)c2)C1=O (configuration not stated)	i
CN1C(=O)c2cc(C(=O)N3CCN(C4CCCCC4)CC3)nn2CC1(C)C(=O)NC1CCCCCC1 (configuration not stated)	i
COc1ccc(-n2c(=O)[nH]c3cccnc32)cc1OC	i
COc1cccc(CCC(=O)N2CCC3(CC2)N=C(c2ccccc2)NO3)c1	i
CCC(C(=O)N1CCC2(CC1)C(=O)N(CC(=O)NCC(C)C)CN2c1ccccc1)c1ccccc1 (configuration not stated)	i
CCc1ccccc1NS(=O)(=O)c1ccc2[nH]c3c(c2c1)CCCC3	i
CCCN1C(=O)c2nc3ccccc3n2CC1(C)C(=O)NC1CCCC1 (configuration not stated)	i
CC(C)CCn1c(=O)c2ccccc2n2c(CCC(=O)NCc3ccc(F)cc3)nnc12	i
CC(=O)Nc1c2n(c3ccc(F)cc13)CC(C)(C(=O)NC1CCCC1)N(c1ccccc1C)C2=O (configuration not stated)	i
COC(=O)C1=CO[C@@H](O[C@@H]2O[C@H](CO[C@@H]3O[C@H](CO)[C@@H](O)[C@H](O)[C@H]3O)[C@@H](O)[C@H](O)[C@H]2O)[C@@H]2C(CO)=CC[C@H]12	i
O=C(Nc1ccccc1C(F)(F)F)N1CCCC(Cn2cnc3cccnc32)C1 (configuration not stated)	i
CCC(=C(c1ccc(OCCN2CCCC2)cc1)c1ccc(OCCN2CCCC2)cc1)c1ccccc1	+
Cc1ccc(CNC(=O)C2(C)Cn3nc(C(=O)NCc4cccc(C)c4)cc3C(=O)N2C)cc1 (configuration not stated)	i
O=C(Cn1ccc2cc(S(=O)(=O)N3CCCCC3)ccc21)NCc1ccco1	i
O=C(NC1CCCC1)c1ccc(OC2CCN(CCCC(F)(F)F)CC2)c(Cl)c1	i
O=S1(=O)CCN(Cc2cc(NCC3CCOCC3)c3[nH]c(-c4ccccc4)cc3c2)CC1	+
SMILES	Methyltransferases
O=C(CCCc1nnc2n3nc(-c4ccccc4)nc3c3ccccc3n12)NCc1ccccc1Cl	i
CCc1cccc(N2C(=O)CSc3c(c4ccccc4n3C)C2C(=O)NCCCOC(C)C)c1 (configuration not stated)	i
Cc1ccc(C)c(Cn2nc3n(C)c(=O)c4ccc(C(=O)NC5CCCC5)cc4n3c2=O)c1	i
CCOC(=O)c1cc2n(n1)CC(C)(C(=O)NC1CCCCCC1)N(c1ccc3c(c1)OCO3)C2=O (configuration not stated)	i
CCCCOc1ccc(CNC(=O)c2cc3n(n2)CC(C)(C(=O)NC2CCCCC2)N(C)C3=O)cc1 (configuration not stated)	i
CCOCCCN1C(=O)c2cc3oc(C)cc3n2CC1(C)C(=O)NC1CCCCCC1 (configuration not stated)	i
Cn1c(=O)c(-c2c(Cl)cccc2Cl)cc2cnc(Nc3cccc(C(=O)O)c3)nc21	i
COCCCN1C(=O)c2cc3occc3n2CC1(C)C(=O)NC1CCCCCC1 (configuration not stated)	i
COCCCN1C(=O)c2cc3ccc(OC)cc3n2CC1(C)C(=O)NC1CCCCCC1 (configuration not stated)	i
COc1ccc(CNC(=O)O[C@H]2COCCN(c3nc4ccccc4o3)C2)cc1	i
Cc1ccc(C)c(N2C(=O)c3cc(-c4cccs4)nn3CC2(C)C(=O)NC2CCCCC2)c1 (configuration not stated)	i
NC(=NCCCCCCN=C(N)/N=C(\N)Nc1ccc(Cl)cc1)/N=C(\N)Nc1ccc(Cl)cc1	+
O=C(NCCCNc1nc(Nc2cccc(CN3CCOCC3)c2)ncc1C1CC1)C1CCC1	+
COC(=O)/C=C/c1ccc(O[C@@H]2O[C@H](CO)[C@@H](O)[C@H](O)[C@H]2O)cc1	i
C#CCNC(=O)C[C@@H]1c2nc(NC(=O)OCC=C)sc2C[C@@H]2[C@](C)(CO)[C@H](O)CC[C@]21C	i
CCC(C)NC(=O)Cn1nc2n(Cc3ccccc3)c(=O)c3ccc(C(=O)NCC(C)C)cc3n2c1=O (configuration not stated)	i
COc1cccc(NC(=O)C2(C)CCc3cnc(NCc4ccccc4)nc32)c1 (configuration not stated)	i
CC1(C)CCCC2(C)C(CO)C3CCC2C31 (configuration not stated)	i
Oc1cc(CNC(=S)/C=C/c2cc(O)c(O)c(Br)c2)cc(O)c1O	+
C=C1C(=O)OC2/C=C(\CO)CC/C=C(\C=O)CC(OC(=O)CC(C)C)C12 (configuration not stated)	+
COc1ccc(-c2cc3n(n2)CC(C)(C(=O)NCc2ccccc2)N(CCc2ccc(Cl)cc2)C3=O)cc1 (configuration not stated)	i
COc1ccc(O[C@@H]2O[C@H](CO)[C@@H](O)[C@H](O)[C@H]2O)cc1OC	i
c1cc(NCCc2c[nH]c3ccccc23)cc(Nc2ccncc2)c1	+
CCc1ccc(N2C(=O)c3cc(-c4ccccc4)nn3CC2(C)C(=O)NCCCOC)cc1 (configuration not stated)	i
CCOc1ccc(CCN2C(=O)c3ccc(-c4ccco4)n3CC2(C)C(=O)NC2CCCC2)cc1 (configuration not stated)	i
SMILES	Methyltransferases
Cn1nc(C2CCCC2)cc1NC(=O)C1CC1	i
Cc1ccc(C(=O)Cn2nc3n(C)c(=O)c4ccc(C(=O)NC5CCCC5)cc4n3c2=O)cc1	i
Cn1c(=O)c2ccc(C(=O)NC3CCCC3)cc2n2c(=O)n(Cc3ccc(N4CCCC4=O)cc3)nc12	i
CCNC(=O)N1CC(C(=O)NCc2cccc(C)c2)CC(c2ccc(F)c(C)c2)C1 (configuration not stated)	i
CC(C)Cn1c(=O)c2ccc(C(=O)NC(C)C)cc2n2c(SCc3ccccc3Cl)nnc12	i
CCCn1c(=O)c2ccc(Cl)cc2n2c(SCC(=O)Nc3ccccc3F)nnc12	i
COc1cccc(CN2C(=O)c3nc4ccccc4n3CC2(C)C(=O)NCc2ccccc2)c1OC (configuration not stated)	i
